# Reference: PubChem BioAssay (Tox21)
# Values without a mark were called inactive. Results filed as inconclusive are left out. Entries that show only a call come without a potency. Activity calls are given as the source filed them. Unless noted, the call rests on the fitted dose curve; in most records, active means well fitted curve in the direction sought with a large enough effect in the repeat runs; inconclusive means weak or mixed curves; inactive means no such curve, though single readings can be large; an effect the other way counts as inactive or inconclusive.
# Key:
# [1] = A CellTox Green Cytotoxicity Assay to monitor cytotoxicity in HepG2 cells - 0 hour (AID 1224882); further: nearly all actives have a fitted effect of over 35% in size
# Method in brief: (§1)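 First, HepG2 cells (600/well) mixed with reagent were plated; second, after 5 h at 37 C they received compounds via pintool; third, fluorescence was measured at 0 h through 40 h at 8 h intervals.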
# [2] = A CellTox Green Cytotoxicity Assay to monitor cytotoxicity in HepG2 cells - 32 hour (AID 1224883); further: nearly all actives have a fitted effect of over 50% in size
# Method in brief: as §1
# [3] = qHTS RealTime-Glo MT Cell Viability Assay in HepG2 cells - 16 hour (AID 1224885); further: nearly all actives have a fitted effect of over 50% in size
# Method in brief: (§2)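 Luminescence read-out: viable HepG2 cells reduce a prosubstrate to a NanoLuc substrate, giving a signal proportional to live cell number. Reads taken at 0, 8, 16, 24, 32 and 40 h of compound exposure at 37 C.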
# [4] = qHTS RealTime-Glo MT Cell Viability Assay in HEK293 cells - 24 hour (AID 1224886); further: nearly all actives have a fitted effect of over 50% in size; further: potency means the concentration at half of the fitted maximal effect
# Method in brief: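 Nonlytic real-time viability readout: viable cells convert prosubstrate to NanoLuc substrate, giving luminescence proportional to live cell number. HEK293, 600 cells/well, compound added after 5 h, continuous culture at 37 C.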
# [5] = qHTS RealTime-Glo MT Cell Viability Assay in HEK293 cells - 8 hour (AID 1224887); further: top concentration of the series differs between compounds; nearly all actives have a fitted effect of over 50% in size
# Method in brief: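 600 HEK293 cells per well, dispensed already mixed with RealTime-Glo MT reagents. Compound dosing came 5 h later. The same wells were read for luminescence at 0, 8, 16, 24, 32 and 40 h of exposure at 37 C.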
# [6] = A CellTox Green Cytotoxicity Assay to monitor cytotoxicity in HEK293 cells - 16 hour (AID 1224888); further: nearly all actives have a fitted effect of over 35% in size
# Method in brief: (§3)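 Dead-cell fluorescence measured kinetically: asymmetric cyanine dye, HEK293, 600 cells/well, 5 h settle, 23 nL cpd/DMSO, 37 C, reads 0–40 h every 8 h.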
# [7] = qHTS RealTime-Glo MT Cell Viability Assay in HepG2 cells - 0 hour (AID 1224889); further: nearly all actives have a fitted effect of over 50% in size
# Method in brief: as §2
# [8] = A CellTox Green Cytotoxicity Assay to monitor cytotoxicity in HepG2 cells - 8 hour (AID 1224890); further: nearly all actives have a fitted effect of over 45% in size
# Method in brief: as §1
# [9] = qHTS assay to identify small molecule antagonists of the estrogen receptor alpha (ER-alpha) signaling pathway using the BG1 cell line in the presence of 0.1 nM 17-beta-estradiol - cell viability counter screen (AID 1259241); further: nearly all actives have a fitted effect of over 40% in size
# Method in brief: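 VM7Luc4E2 cells (endogenous ER-alpha, 4×ERE-luciferase), hormone-starved 5 days in charcoal-stripped FBS, were treated with compounds plus 0.1 nM 17beta-estradiol for 22 hr at 37C; viability read in same wells as CellTiter-Fluor live-cell protease fluorescence.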
# [10] = qHTS assay to identify small molecule antagonists of the androgen receptor (AR) signaling pathway using the MDA cell line in the presence of 0.5 nM R1881 - cell viability counter screen (AID 1259242); further: nearly all actives have a fitted effect of over 45% in size
# Method in brief: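 qHTS format. MDA-kb2 (MMTV-luc, AR/GR responsive) + cpd + 0.5 nM R1881 final, 16 hr 37C/0% CO2 → CellTiter-Fluor 30 min → fluorescence intensity.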
# [11] = qHTS assay to identify small molecule HDAC inhibitors (AID 1259364);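 further: wild-type HCT-116 cells with endogenous class I/II HDAC activity; top concentration of the series differs between compounds; nearly all actives have a fitted effect of over 45% in size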
# Method in brief: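 Quantitative high-throughput format: overnight-seeded HCT-116 cells got compounds for 2 hr at 37C; HDAC-Glo I/II reagent added, 30 min RT, luminescence measured.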
# [12] = qHTS assay to identify small molecule HDAC inhibitors - cell viability counter screen (AID 1259365)
# Method in brief: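 Wild-type HCT-116 cells were seeded at 1,500 per well, incubated overnight at 37 C, then exposed to compounds in DMSO for 2hr. Viability was read by CellTiter-Glo luminescence after 30min at room temperature.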
# [13] = qHTS assay to identify small molecule antagonists of the sonic hedgehog signaling (Shh) pathway - cell viability counter screen (AID 1259367); further: nearly all actives have a fitted effect of over 55% in size
# Method in brief: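 Tox21 library chemicals were tested on a Gli1-Luc NIH/3T3 clone (2,000 cells/well) stimulated by conditioned medium; viability was quantified as fluorescence from CellTiter-Fluor reagent added at 23 hr.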
# [14] = A CellTox Green Cytotoxicity Assay to monitor cytotoxicity in HEK293 cells - 8 hour (AID 1224884); further: nearly all actives have a fitted effect of over 35% in size
# Method in brief: as §3
# [15] = target: Androgen receptor (Homo sapiens) (UniProt P10275); experiment: qHTS assay to identify small molecule antagonists of the androgen receptor (AR) signaling pathway using the MDA cell line in the presence of 0.5 nM R1881 (AID 1259243)
# Androgen receptor (Homo sapiens), sequence (P10275 whole entry, looked up): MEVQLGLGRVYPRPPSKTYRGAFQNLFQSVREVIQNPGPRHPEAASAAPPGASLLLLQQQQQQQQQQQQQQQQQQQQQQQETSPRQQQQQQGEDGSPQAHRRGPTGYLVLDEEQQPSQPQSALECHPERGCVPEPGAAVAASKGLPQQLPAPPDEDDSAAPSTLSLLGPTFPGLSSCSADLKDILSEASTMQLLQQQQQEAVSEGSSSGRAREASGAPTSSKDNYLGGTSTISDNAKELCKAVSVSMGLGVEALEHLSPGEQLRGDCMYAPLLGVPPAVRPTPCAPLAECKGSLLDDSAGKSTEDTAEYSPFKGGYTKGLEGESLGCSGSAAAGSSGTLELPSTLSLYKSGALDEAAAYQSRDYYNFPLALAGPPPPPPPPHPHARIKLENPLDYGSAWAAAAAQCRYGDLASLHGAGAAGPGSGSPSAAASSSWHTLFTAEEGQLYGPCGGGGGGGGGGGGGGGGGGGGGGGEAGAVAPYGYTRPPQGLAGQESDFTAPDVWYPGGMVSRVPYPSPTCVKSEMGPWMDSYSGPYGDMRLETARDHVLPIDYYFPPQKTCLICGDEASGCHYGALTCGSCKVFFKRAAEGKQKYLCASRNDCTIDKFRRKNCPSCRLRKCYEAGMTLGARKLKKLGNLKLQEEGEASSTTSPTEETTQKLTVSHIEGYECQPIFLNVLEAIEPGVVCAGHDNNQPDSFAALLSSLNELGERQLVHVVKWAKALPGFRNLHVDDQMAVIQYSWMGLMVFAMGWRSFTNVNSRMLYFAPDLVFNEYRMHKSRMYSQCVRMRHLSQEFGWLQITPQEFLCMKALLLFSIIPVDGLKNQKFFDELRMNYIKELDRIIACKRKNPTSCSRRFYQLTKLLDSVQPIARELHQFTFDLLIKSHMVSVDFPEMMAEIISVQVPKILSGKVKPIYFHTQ
# Method in brief: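 Antagonist mode quantitative HTS in MDA-kb2 MMTV-luciferase cells, agonist R1881 at 0.5 nM final, 16 hr exposure at 37C and 0% CO2, luminescent detection.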
# [16] = qHTS assay to identify small molecule agonists of the sonic hedgehog signaling (Shh) pathway (AID 1259368; calls by dose curve; further: series mostly up to about 92 µM; nearly all actives have a fitted effect of over 15% in size)
# Method in brief: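 Quantitative high-throughput format using a Gli1-driven firefly luciferase reporter line derived from NIH/3T3 cells. After a 24 hr compound treatment at 37 C and 5% CO2, luminescence reported Gli1 response element activity.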
# [17] = target: Estrogen receptor (Homo sapiens) (UniProt P03372); experiment: qHTS assay to identify small molecule antagonists of the estrogen receptor alpha (ER-alpha) signaling pathway using the BG1 cell line in the presence of 0.1 nM 17-beta-estradiol (AID 1259244); further: nearly all actives have a fitted effect of over 50% in size
# Estrogen receptor (Homo sapiens), sequence (P03372 whole entry, looked up): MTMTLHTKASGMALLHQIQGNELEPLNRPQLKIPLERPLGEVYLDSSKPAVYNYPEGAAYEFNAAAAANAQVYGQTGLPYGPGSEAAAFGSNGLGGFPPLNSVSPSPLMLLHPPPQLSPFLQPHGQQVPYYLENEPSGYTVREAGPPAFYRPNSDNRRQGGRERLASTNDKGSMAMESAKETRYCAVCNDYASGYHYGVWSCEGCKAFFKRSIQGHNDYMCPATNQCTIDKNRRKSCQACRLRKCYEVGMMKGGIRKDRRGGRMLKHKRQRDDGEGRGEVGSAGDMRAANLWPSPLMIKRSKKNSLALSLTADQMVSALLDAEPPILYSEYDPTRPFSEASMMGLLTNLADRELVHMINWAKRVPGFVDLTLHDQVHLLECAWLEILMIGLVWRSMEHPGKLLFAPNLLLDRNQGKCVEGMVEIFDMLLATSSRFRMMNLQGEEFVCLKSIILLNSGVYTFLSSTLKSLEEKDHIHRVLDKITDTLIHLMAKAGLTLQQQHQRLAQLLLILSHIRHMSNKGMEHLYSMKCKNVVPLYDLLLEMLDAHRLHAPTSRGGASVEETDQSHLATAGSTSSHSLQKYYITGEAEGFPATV
# Method in brief: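 Reporter is a stably transfected luciferase under four estrogen responsive elements in VM7Luc4E2 cells expressing native full-length ER-alpha; inhibition of 0.1 nM (final) 17beta-estradiol-driven signal over 22 h is read by luminescence.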
# [18] = qHTS assay to identify small molecule phospholipidosis (PLD) inducers (AID 1259344; active means well fitted curve in the direction sought with a large enough effect; an effect the other way counts as inactive or inconclusive)
# Method in brief: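 Image-based: LipidTOX Red pit count/intensity per well and per cell; HepG2, 24 h compound at 37 C, PFA fixation, Hoechst counterstain.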
# [19] = qHTS assay to identify small molecule agonists of the sonic hedgehog signaling (Shh) pathway - cell viability counter screen (AID 1259366); further: nearly all actives have a fitted effect of over 50% in size
# Method in brief: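 NIH/3T3-derived 3T3 Gli1-Luc cells (stable Gli1-responsive firefly luciferase reporter) were seeded, rested 4 hr at 37 C/5% CO2, then exposed to compounds in DMSO for 24 hr; viability was read by CellTiter-Fluor fluorescence in the same wells.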
SMILES,Potency [1],Potency [2],outcome [3],Potency [4],Potency [5],outcome [6],Potency [7],outcome [8],outcome [9],outcome [10],Potency [11],outcome [12],Potency [13],outcome [14],Potency [15],outcome [16],outcome [17],outcome [18],Potency [19]
CC(C)(C#N)Nc1nc(Cl)nc(NC2CC2)n1,inactive,inactive,inactive,inactive,inactive,inactive,inactive,inactive,inactive,inactive,inactive,inactive,inactive,–,–,–,–,–,–
COC(=O)Nc1ccc(Cl)c(Cl)c1,inactive,inactive,inactive,–,–,inactive,inactive,inactive,inactive,inactive,inactive,inactive,–,inactive,6.82 µM (active),inactive,–,–,–
CCCCCCC#CC(=O)OC,inactive,–,inactive,inactive,inactive,inactive,inactive,inactive,inactive,inactive,inactive,inactive,inactive,inactive,–,inactive,–,–,–
CCCCCCCCCCCCCCCCCCO,inactive,inactive,inactive,–,inactive,inactive,inactive,inactive,inactive,inactive,inactive,inactive,inactive,inactive,–,inactive,inactive,inactive,inactive
CCN(Cc1ccccc1)c1ccccc1,inactive,inactive,inactive,21.6 µM (active),inactive,–,inactive,inactive,inactive,inactive,inactive,inactive,–,inactive,53.8 µM (active),inactive,–,–,–
O=C(c1ccccc1)C1(O)CCCCC1,inactive,inactive,inactive,inactive,inactive,–,inactive,inactive,inactive,inactive,inactive,inactive,inactive,–,–,inactive,–,–,inactive
CC(C)(CCC(=O)O)C(=O)O,inactive,inactive,inactive,–,inactive,inactive,inactive,inactive,inactive,inactive,inactive,inactive,inactive,inactive,–,inactive,inactive,–,–
N[C@H](C(=O)O)[C@@H](O)c1ccc(O)c(O)c1,inactive,inactive,inactive,–,inactive,inactive,inactive,inactive,inactive,inactive,inactive,inactive,inactive,inactive,–,inactive,inactive,–,–
C[N+]1(C)[C@@H]2CC(OC(=O)[C@H](CO)c3ccccc3)C[C@H]1[C@@H]1O[C@@H]12 (stereo partly specified),inactive,inactive,–,–,–,inactive,–,inactive,inactive,inactive,inactive,inactive,inactive,inactive,–,inactive,inactive,inactive,inactive
CC(C)CC(C)(N)C#N (stereo unspecified),inactive,inactive,inactive,–,inactive,inactive,inactive,inactive,inactive,inactive,inactive,inactive,inactive,inactive,–,inactive,–,–,–
CC[N+](C)(CC)CCOC(=O)C1c2ccccc2Oc2ccccc21,inactive,inactive,inactive,inactive,inactive,inactive,inactive,inactive,inactive,inactive,inactive,inactive,inactive,inactive,–,inactive,–,–,inactive
COc1cc(C)nc(-n2nc(C)cc2OC)n1,inactive,inactive,inactive,inactive,inactive,inactive,inactive,inactive,inactive,inactive,inactive,inactive,inactive,inactive,–,inactive,–,inactive,inactive
